# About 79,000 compounds went through this panel and 15% of them were active in at least one assay; those are over-represented in the sample as a whole. Values without a mark were called inactive. Calls of active or inactive are those of the source. No stated cut-off is given here; in the data, active means growth inhibition above about 70%; inactive means the rest.
# Assay: NCI Yeast Anticancer Drug Screen. Data for the sgs1 mgt1 strain (AID 161);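 further: 0% = growth of cultures given vehicle only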
# Conditions: S. cerevisiae sgs1 mgt1 strain, at 50.0 µM, stronger effect = higher value
# How it was run: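 This yeast growth screen uses a strain with defined DNA-repair lesions; compound-treated growth is compared with vehicle-treated growth.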
row,Compound,growth inhibition
1,Cc1cccc(NC(=O)C(Cl)Cl)n1,-24.4%
2,COC(=O)c1nc(=S)[nH]c(C(=O)OC)c1C(=O)c1cccc2ccccc12,4.35%
3,CC(=N/N(C)c1ccccc1)/C(C)=N/N(C)c1ccccc1,3.7%
4,O=C(C(=Nc1ccccc1)C(=Nc1ccccc1)C(=O)c1ccccc1)c1ccccc1,55.2%
5,CCc1c(NCCO)c(C(=O)NCCO)c2nc3ccccc3n2c1NCCO,-3.1%
6,O=C1OC(=O)C2C1C1C=CC2C1(c1ccccc1)c1ccccc1 (stereo not given),8.95%
7,CC(=O)OCC1OC(n2cnc3c(N)ncnc32)C(O)C1O (stereo not given),-6.15%
8,Clc1cccc(C2N3CCCCC3[C@@H]3c4[nH]c5ccccc5c4CCN23)c1 (stereo not given in full),-1.95%
9,CC1(C)SCCNC1=O,8.8%
10,O=C1NC(=Nc2ccccc2Cl)SC1C(=O)Nc1ccc([N+](=O)[O-])cc1[N+](=O)[O-] (stereo not given),-34.4%
11,CCSCC1C(=O)C23C(O)C1CCC2C12COC3(O)C(O)C1C(C)(C)CCC2O (stereo not given),7.45%
12,CC(C)(C)NC(=S)N/N=C/c1ccccn1,90.5% (active)
13,N#CC(C(=O)O)C1(c2ccccc2)CCCCC1 (stereo not given),-5.3%
14,CC(C)(C)c1cc(-c2c3nc(c(-c4cc(C(C)(C)C)cc(C(C)(C)C)c4)c4ccc([nH]4)c(-c4cc(C(C)(C)C)cc(C(C)(C)C)c4)c4nc(c(-c5cc(C(C)(C)C)cc(C(C)(C)C)c5)c5ccc2[nH]5)C=C4)C=C3)cc(C(C)(C)C)c1,24.2%
15,COc1ccc([N+](=O)[O-])c(C(OC(C)=O)OC(C)=O)c1OC(C)=O,20.2%
16,CCCC(C)C(=O)OC1CCCC1 (stereo not given),5.3%
17,O=C(NC(=S)Nc1ccsc1)c1ccccc1,2.6%
18,CN(C)CCNC(=O)c1cccc(C(C)(C)C)c1[N+](=O)[O-],-18.9%
19,CC(C)=C1CCC(CN2CCOCC2)C1=O (stereo not given),23.1%
20,CCC(C)NC(=O)/C=C/C(=O)NC(C)CC (stereo not given),-5.75%

row,Compound,growth inhibition
1,Cn1cc(/C=C/C(=O)c2ccccc2[N+](=O)[O-])c2ccccc21,2.6%
2,COC(=O)C[C@H](C)[C@H](C)CC(=O)O,-1.6%
3,CCCCCN(CCCCC)C(=S)[S-].CCCCCN(CCCCC)C(=S)[S-].[Zn],72.1% (active)
4,O=C1c2ccccc2-c2cc(F)ccc21,-7.4%
5,O=c1[nH]c2cc3ccccc3cc2c2ccccc12,0.8%
6,CC(=O)OC1CCC2(C)C(=CCC3C2CCC2(C)C3CC(Br)C2(O)C(C)=O)C1 (stereo not given),15%
7,O=c1[nH]c(=O)n(C2OC(COP(=O)(O)OP(=O)(O)OC3OC(CO)C(O)C(O)C3O)C(O)C2O)cc1F (stereo not given),8.8%
8,O=C(O)c1cc(Cl)cc([N+](=O)[O-])c1,52.5%
9,O=C(O)c1ccc(C(=O)O)c(C(=O)O)c1.[NH-]C1CCCCC1[NH-].[Pd+2],7.9%
10,COC1=NS(=O)(=O)C2(O1)c1ccccc1-c1ccccc12,11.4%
11,CCOC(=O)/C(O)=C(/C=NC(=S)c1ccncc1)C(=O)OCC,-15.3%
12,CCC1(C)C(=O)SC(=S)N1C (stereo not given),-4.9%
13,CC(=O)C1(SCCO)CCC2C3CCC4=CC(=O)CCC4(C)C3CCC21C (stereo not given),97% (active)
14,CCCCCCc1c(C)nc(N)[nH]c1=O,-13.4%
15,CN(C)C(CN)CC1=C(CC(CN)N(C)C)CCC1 (stereo not given),-5.5%
16,CC(=N\NS(=O)(=O)c1ccc(C)cc1)/C(C)=N/NS(=O)(=O)c1ccc(C)cc1,12.8%
17,O=C(N/N=C\c1ccccc1)Nc1cccc2ccccc12,20.3%
18,COc1ccc(NC(=O)Nc2cccc(Cl)c2C)c(OC)c1,32.8%
19,C=CCOC(=O)NC(CCC(N)=O)C(=O)O (stereo not given),14.7%
20,CC1(C)OCN(c2ccc(Cl)cc2)Cn2c1nc1ccccc12,-22.8%

# Assay: NCI Yeast Anticancer Drug Screen. Data for the cln2 rad14 strain (AID 165);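 further: 0% = growth equal to vehicle treated cultures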
# Conditions: S. cerevisiae cln2 rad14 strain, at 50.0 µM, stronger effect = higher value
# How it was run: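 Yeast carrying cln2 and rad14 alterations (cell cycle control and DNA damage repair) were exposed to compounds. Growth inhibition was measured against vehicle-treated controls.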
row,Compound,growth inhibition
1,Cc1cccc(NC(=O)C(Cl)Cl)n1,-43.8%
2,COC(=O)c1nc(=S)[nH]c(C(=O)OC)c1C(=O)c1cccc2ccccc12,-24.3%
3,CC(=N/N(C)c1ccccc1)/C(C)=N/N(C)c1ccccc1,3.65%
4,O=C(C(=Nc1ccccc1)C(=Nc1ccccc1)C(=O)c1ccccc1)c1ccccc1,8.5%
5,CCc1c(NCCO)c(C(=O)NCCO)c2nc3ccccc3n2c1NCCO,-14.1%
6,O=C1OC(=O)C2C1C1C=CC2C1(c1ccccc1)c1ccccc1 (stereo not given),-5.65%
7,CC(=O)OCC1OC(n2cnc3c(N)ncnc32)C(O)C1O (stereo not given),-39.7%
8,Clc1cccc(C2N3CCCCC3[C@@H]3c4[nH]c5ccccc5c4CCN23)c1 (stereo not given in full),3.1%
9,CC1(C)SCCNC1=O,11.8%
10,O=C1NC(=Nc2ccccc2Cl)SC1C(=O)Nc1ccc([N+](=O)[O-])cc1[N+](=O)[O-] (stereo not given),-28.6%
11,CCSCC1C(=O)C23C(O)C1CCC2C12COC3(O)C(O)C1C(C)(C)CCC2O (stereo not given),10.9%
12,CC(C)(C)NC(=S)N/N=C/c1ccccn1,88.3% (active)
13,N#CC(C(=O)O)C1(c2ccccc2)CCCCC1 (stereo not given),-16%
14,CC(C)(C)c1cc(-c2c3nc(c(-c4cc(C(C)(C)C)cc(C(C)(C)C)c4)c4ccc([nH]4)c(-c4cc(C(C)(C)C)cc(C(C)(C)C)c4)c4nc(c(-c5cc(C(C)(C)C)cc(C(C)(C)C)c5)c5ccc2[nH]5)C=C4)C=C3)cc(C(C)(C)C)c1,23.3%
15,COc1ccc([N+](=O)[O-])c(C(OC(C)=O)OC(C)=O)c1OC(C)=O,9%
16,CCCC(C)C(=O)OC1CCCC1 (stereo not given),-5.1%
17,O=C(NC(=S)Nc1ccsc1)c1ccccc1,8.85%
18,CN(C)CCNC(=O)c1cccc(C(C)(C)C)c1[N+](=O)[O-],0.35%
19,CC(C)=C1CCC(CN2CCOCC2)C1=O (stereo not given),19.6%
20,CCC(C)NC(=O)/C=C/C(=O)NC(C)CC (stereo not given),-29.7%

row,Compound,growth inhibition
1,Cn1cc(/C=C/C(=O)c2ccccc2[N+](=O)[O-])c2ccccc21,18.1%
2,COC(=O)C[C@H](C)[C@H](C)CC(=O)O,-7.3%
3,CCCCCN(CCCCC)C(=S)[S-].CCCCCN(CCCCC)C(=S)[S-].[Zn],46.4%
4,O=C1c2ccccc2-c2cc(F)ccc21,-6.25%
5,O=c1[nH]c2cc3ccccc3cc2c2ccccc12,-15.7%
6,CC(=O)OC1CCC2(C)C(=CCC3C2CCC2(C)C3CC(Br)C2(O)C(C)=O)C1 (stereo not given),17.7%
7,O=c1[nH]c(=O)n(C2OC(COP(=O)(O)OP(=O)(O)OC3OC(CO)C(O)C(O)C3O)C(O)C2O)cc1F (stereo not given),18.9%
8,O=C(O)c1cc(Cl)cc([N+](=O)[O-])c1,19.3%
9,O=C(O)c1ccc(C(=O)O)c(C(=O)O)c1.[NH-]C1CCCCC1[NH-].[Pd+2],10.6%
10,COC1=NS(=O)(=O)C2(O1)c1ccccc1-c1ccccc12,13.2%
11,CCOC(=O)/C(O)=C(/C=NC(=S)c1ccncc1)C(=O)OCC,-6.45%
12,CCC1(C)C(=O)SC(=S)N1C (stereo not given),-8.4%
13,CC(=O)C1(SCCO)CCC2C3CCC4=CC(=O)CCC4(C)C3CCC21C (stereo not given),-3.35%
14,CCCCCCc1c(C)nc(N)[nH]c1=O,-67.7%
15,CN(C)C(CN)CC1=C(CC(CN)N(C)C)CCC1 (stereo not given),-1%
16,CC(=N\NS(=O)(=O)c1ccc(C)cc1)/C(C)=N/NS(=O)(=O)c1ccc(C)cc1,0.85%
17,O=C(N/N=C\c1ccccc1)Nc1cccc2ccccc12,-25.9%
18,COc1ccc(NC(=O)Nc2cccc(Cl)c2C)c(OC)c1,-3.15%
19,C=CCOC(=O)NC(CCC(N)=O)C(=O)O (stereo not given),9.5%
20,CC1(C)OCN(c2ccc(Cl)cc2)Cn2c1nc1ccccc12,2.5%
